# Screening data: PubChem, The Scripps Research Institute Molecular Screening Center
# SF1 inhibitor: SF-1 (human) inhibition | CHO-K1 Gal4-SF-1 LBD luciferase reporter | 65,000 compounds, 0.55% hits | inhibition, % at 10 µM | Q13285;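 active = inhibition above the mean inhibition of all tested compounds plus 3 SD, cut at about 48% in these data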;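 note: 0% = SF-1 transfected cells with DMSO and 100% = mock-transfected cells lacking SF-1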
# Target sequence (Q13285 whole entry, looked up, the tested form may be a part): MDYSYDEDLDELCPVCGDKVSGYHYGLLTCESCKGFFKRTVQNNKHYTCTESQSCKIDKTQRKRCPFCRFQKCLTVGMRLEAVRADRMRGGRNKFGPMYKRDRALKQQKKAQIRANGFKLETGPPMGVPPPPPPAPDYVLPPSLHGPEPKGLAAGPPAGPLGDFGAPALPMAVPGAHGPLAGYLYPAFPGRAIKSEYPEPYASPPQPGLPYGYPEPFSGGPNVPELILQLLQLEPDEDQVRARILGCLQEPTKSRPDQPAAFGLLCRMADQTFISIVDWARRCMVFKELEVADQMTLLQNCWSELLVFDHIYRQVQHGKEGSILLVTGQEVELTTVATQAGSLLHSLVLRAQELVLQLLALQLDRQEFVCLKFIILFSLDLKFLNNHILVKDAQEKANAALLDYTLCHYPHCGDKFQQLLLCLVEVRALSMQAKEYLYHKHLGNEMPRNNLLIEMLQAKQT
# * = called active by the depositor. This excerpt belongs to a sample that is enriched for hits.
SMILES,SF1 inhibitor
Cc1ccc(SCCNC(=O)C(CO)(CO)CO)cc1,-5
Cc1oc2cc3c(C(=O)OCCN(C)C)c(C)oc3cc2c1C(=O)OCCN(C)C,79*
COC(=O)Nc1ccc(S(=O)(=O)N2c3ccccc3CCC2C)cc1 (stereo not given),-5
O=C(c1cccs1)c1cn(CC(=O)N2CCc3ccccc3C2)c2ccccc12,4
Cn1c(CSc2nc3ccccc3s2)nc2ccccc21,-71
CC(=O)C1=C(O)C(=O)N(CCc2c[nH]c3ccccc23)C1c1ccco1 (stereo not given),-3
Cc1cc(Nc2ccc(F)cc2F)n2ncnc2n1,-9
COC(=O)c1c(C)[nH]c(C(=O)OCc2ccc(F)cc2)c1C,-60
Fc1ccc(-n2[nH]nnc2=S)cc1N1CCCC1,5
COCCn1c(C2CCCCC2)nc2sc3ccccc3c(=O)c2c1=O,-2
O=C1C2CC=CCC2C(=O)N1c1n[nH]c(Cc2ccccc2)n1 (stereo not given),1
CCOc1ccc(N2C(=O)c3cccnc3C2Nc2ccc(C)cc2)cc1 (stereo not given),0
Cc1nc(CNS(=O)(=O)c2ccc3ccccc3c2)cs1,11
CN(C)c1cccc(C(=O)NC2CCCCCC2)c1,-75
Cc1onc(-c2ccccc2)c1C(=O)Nc1c(C)n(C)n(-c2ccccc2)c1=O,-5
Cc1csc2nc(CNS(=O)(=O)c3ccc(-c4ccccc4)cc3)cn12,3
CCn1c(CNC(=O)c2ccc3c(c2)OCO3)nnc1SCC(=O)Nc1cc(C)ccc1OC,4
CCOC(=O)C1CCN(S(=O)(=O)c2ccc(-c3nc4ccccc4s3)s2)CC1,-68
Cc1ccc2occ(C(c3nnnn3Cc3ccccc3)N3CCOCC3)c(=O)c2c1 (stereo not given),-5
COc1cc(CNC2CCC(C)C2)cc(OC)c1 (stereo not given),6
Cc1ccc2oc(=O)c3cnn(CC(=O)NCCC(C)C)c3c2c1,14
CCOc1ccc(-c2nc(CSCC(=O)NCCN3CCOCC3)c(C)o2)cc1,65*
COc1cccc(Cn2c(NCc3ccco3)nc3c2c(=O)n(C)c(=O)n3C)c1,63*
O=C(c1ccc(Cn2cc(Br)cn2)o1)n1cccn1,12
CCOc1ccc(C)cc1S(=O)(=O)Nc1cccnc1,-12
SMILES,SF1 inhibitor
CCOC(=O)c1cc(-c2ccco2)nc2c1c(C)nn2-c1ccccc1,10
CCCc1noc(-c2ccc(-c3ccccc3)cc2)n1,-55
CCC(C)[C@H](NC(=O)NCc1cccs1)C(=O)O (stereo not given in full),-17
O=C(Cc1ccc(Cl)cc1)Nc1ccc(-c2nnc(-c3ccco3)o2)cc1,53*
COc1cccc(NC(=O)CSc2ccc3nnc(-c4ccncc4)n3n2)c1,13
CCC(OC(=O)c1ccco1)C(=O)NCc1ccco1 (stereo not given),13
Cn1c(=O)c2c(nc(CN3CCN(C(=O)c4ccco4)CC3)n2Cc2ccc(F)cc2)n(C)c1=O,-12
Cc1ccc2c(c1)nnn2C1CCN(S(=O)(=O)c2ccc(C(=O)N3CC(C)CC(C)C3)cc2)CC1 (stereo not given),-24
O=C(Cn1cc2c(n1)CCCC2)NCC1CCCO1 (stereo not given),4
CCn1c(SCC(=O)Nc2nc3c(s2)CCCC3)nc2c1c(=O)n(C)c(=O)n2C,11
O=C(Cn1ccsc1=NC(=O)c1ccco1)c1ccccc1,5
O=C(Cn1cnc2ccccc21)NCCCN1CCOCC1,-24
O=c1oc2ccccc2c(N2CCCCC2)c1CN1CCCCC1,8
COc1ccc(-c2noc(C3CCCN(C(=O)CCc4ccccc4)C3)n2)cc1 (stereo not given),4
CC(=O)NC1(C(F)(F)F)NC(=O)N(CC(C)C)C1=O (stereo not given),4
COc1cccc(CN(Cc2cccnc2)S(=O)(=O)c2ccc(-n3cnnn3)c(C)c2)c1,4
Fc1ccc2[nH]c3c(N4CCN(c5ccccc5)CC4)ncnc3c2c1,60*
O=C(c1ccc2c(c1)OCCCO2)c1cccs1,-54
O=C(Nc1cccc(-c2nnc(-c3ccccc3)o2)c1)C1CCCCC1,-53
O=S(=O)(c1ccccc1)N(C1=NCCS1)S(=O)(=O)c1ccccc1,-6
c1ccc2c(c1)oc1c(Nc3ccc(CN4CCOCC4)cc3)ncnc12,-54
CCc1nn2cc(-c3ccccc3)nc2s1,69*
CN(C)c1ccc(-c2nn3c(-c4cccnc4)nnc3s2)cc1,4
CCOC(=O)c1ccc(N2Cc3cc(C)c(C)cc3C2)cc1O,0
CCCc1[nH]nc2c1C1(C(=O)N(CC)c3ccccc31)C(C#N)=C(N)O2 (stereo not given),12
SMILES,SF1 inhibitor
O=C(OC(C(=O)NCc1ccc2c(c1)OCO2)c1ccc(Cl)cc1)c1ccco1 (stereo not given),5
CCn1ncc(C2=NOC(C(=O)N3CCC(C(N)=O)CC3)C2)c1C (stereo not given),1
CCOc1ccc(OCc2cccc(C(=O)O)c2)cc1,95*
c1csc(CNc2ncnc3sccc23)c1,51*
CCOC(=O)C1CCN(c2ncnc3c2cnn3-c2ccc(Cl)cc2)CC1,56*
CSc1nc(=NC(C)=O)ss1,18
CCCCOc1ncnc2c1[nH]c1ccc(F)cc12,50*
CCn1c(=NC(=O)CN2C(=O)CCC2=O)sc2c(C)cc(C)cc21,34
O=C(COc1ccc(-c2nnco2)cc1)NC1CCCc2ccccc21 (stereo not given),-3
COc1ccc(NC(=O)N2CCCC(c3nc(-c4ccc(C(C)C)cc4)no3)C2)cc1 (stereo not given),59*
Cc1ccc(Nc2nc(CSc3nnnn3-c3ccccc3)cs2)cc1,6
CC1C(O)=C(c2nc3ccccc3[nH]2)C(=N)N1c1ccccc1 (stereo not given),-54
C/C(=N\O)c1ccc2c3c([nH]c2c1)CCCC3,-64
O=C1/C(=C/Nc2ccc3c(c2)OCO3)CCc2ccccc21,74*
Oc1c(CN2CCCCC2)cc(COCc2ccccc2)c2cccnc12,89*
O=C(Cn1cc2c(n1)CCCC2)Nc1cc(-c2cccc(Cl)c2)no1,-9
Cc1cccc(OCC(O)CN2CCN(C3CCCCC3)CC2)c1 (stereo not given),-36
COC(=O)c1ccc(Oc2cc(C)nc(SC)n2)cc1,-71
O=C1OCCC1Sc1nnc(-c2ccc3c(c2)OCO3)n1-c1ccccc1 (stereo not given),4
Cn1nc(-c2ccc(C(=O)N3CCN(c4ccccc4)CC3)cc2)c2ccccc2c1=O,1
COc1cccc(C(=O)N2CCN(Cc3cccc(F)c3)CC2)c1,2
O=S(=O)(C/C(=C/CO)S(=O)(=O)c1ccccc1)c1ccccc1,96*
CC1CN(c2ncnc3c2cnn3-c2ccc(Cl)cc2)CC(C)O1 (stereo not given),-75
Cc1cc(C)nc(Nc2nc(=O)c3ccccc3s2)n1,-31
COc1ccc2nc(N3CCCCC3)c(C#N)cc2c1,-50
SMILES,SF1 inhibitor
Cc1ccc2cc(CCNC(=O)c3ccco3)c(=O)[nH]c2c1C,-63
CCCCCOc1ccc(CN2CCOCC2)cc1Cl,-61
CCCCS(=O)(=O)/C=C\C=C/S(=O)(=O)CCCC,96*
Cc1csc(NC(=O)c2ccoc2C)n1,-56
Cc1cnc(NC(=O)CSc2nnc(-c3ccccc3)o2)s1,-88
c1ccc(-c2noc(C34CC5CC(CC(C5)C3)C4)n2)nc1,-86
CCc1ccc(C(=O)NCc2cccs2)s1,-70
Brc1ccc(-c2cnc(-c3cccs3)o2)cc1,-52
O=C(NCc1nnc(SCC(=O)N2CCC(Cc3ccccc3)CC2)o1)c1ccccc1F,-2
COc1cc(CC(NC(C)=O)C(=O)NC2CCN(c3nc(C)cc(C)c3C#N)CC2)cc(OC)c1 (stereo not given),71*
CNS(=O)(=O)c1cccc(C(=O)OCC(=O)Nc2ccccc2OC(F)F)c1,3
c1ccc(-c2nc(NCc3ccco3)c3ccccc3n2)nc1,76*
Cc1noc(C)c1CSc1nc2ccccc2s1,-19
